In all, about 35,000 sequences were measured (“fluorescence intensity (a.u.)”: median about 10,000, highest 2% from about 52,000 on). Shown is part of a subset that was picked to be rich in the highest values.

This experiment addresses T1, OsWOX13 (Oryza sativa, UniProt Q5QMM3 1-267).
T1 sequence: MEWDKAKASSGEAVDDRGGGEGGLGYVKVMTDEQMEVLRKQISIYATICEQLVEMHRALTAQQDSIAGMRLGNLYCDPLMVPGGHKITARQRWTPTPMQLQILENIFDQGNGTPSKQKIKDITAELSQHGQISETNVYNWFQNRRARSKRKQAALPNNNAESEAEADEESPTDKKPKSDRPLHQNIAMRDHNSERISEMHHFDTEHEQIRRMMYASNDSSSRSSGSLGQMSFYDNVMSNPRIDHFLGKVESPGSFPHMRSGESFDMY
The experiment in a line: protein-binding microarray (RPBM); PBS, 2% BSA, 51.3 ng/ul salmon testes DNA, 50 uM zinc acetate, 200 nM TF, 25 C, 1 h; high values mean tight binding. As to conditions: protein: recombinant; tags: N-terminal polyhistidine and DsRed monomer fusion (pET32a); label: CyDye5-dUTP incorporated in the synthesized complementary strand; 3' TTTTT single-stranded linker to array surface; dsDNA, one strand shown. An outline of the steps:
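A custom Agilent array was converted to double-stranded form by primer extension with Cy5-dUTP and blocked with 2% BSA. Protein at 200 nM in PBS with 2% BSA, salmon testes DNA and 50 µM zinc acetate was applied for 1 h at 25 °C, followed by washing. The proteins were polyhistidine–DsRed N-terminal fusions of transcription factors, expressed in E. coli BL21-CodonPlus and Ni–NTA-purified. The binding signal is per-feature fluorescence intensity (arbitrary units) from an Axon 4000B scanner.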
Regarding “TTATTAATTCCATAATCAGAACTTTGATGTGATATAACCTCGGAGTCACCTAGTGCAG”, the binding signal is 9130 fluorescence intensity (a.u.).

As for “CAAATTTATAATAATTAAAATTTAATTAATTATGTGTTAACGGAGTCACCTAGTGCAG”, the binding signal is 57700 fluorescence intensity (a.u.).

As to “CTGATGTGATTACGTCTATCCAGTATAATCCCTCTGGTTTCGGAGTCACCTAGTGCAG”, the binding signal is 31700 fluorescence intensity (a.u.).

As for “GCTCTAATAATTGAATAATTTGATTTGTTTTATTTAAATCCGGAGTCACCTAGTGCAG”, the binding signal was 30100 fluorescence intensity (a.u.).

“GAAATGGGCCTAATTGTCGGTCACATACCGAGTAAATGGGCGGAGTCACCTAGTGCAG”: the binding signal is 4300 fluorescence intensity (a.u.).

As for “ATCATGGCAAATGATTGAAACTTTGAAGTAACGTTGGTGCCGGAGTCACCTAGTGCAG”, the binding signal is 38800 fluorescence intensity (a.u.).

Consider “AACAAATAAATTACTATTAGAGTAGGATGTTCGGCAAAGTCGGAGTCACCTAGTGCAG”, for which the binding signal was 7390 fluorescence intensity (a.u.).

For the sequence “TTGATTTGAAAGGTACTACCTCTGTTTCAGGTTAGAAAGTCGGAGTCACCTAGTGCAG”, the binding signal is 3380 fluorescence intensity (a.u.).

In the case of “TTGTATGAATGAGCTATTAGATTGGCTATAGATGAATTGGCGGAGTCACCTAGTGCAG”, the binding signal is 8950 fluorescence intensity (a.u.).

As for “GCAGCCTAGATTGACAATAGATGAATTGGAGCTAGTAGTGCGGAGTCACCTAGTGCAG”, the binding signal is 35400 fluorescence intensity (a.u.).

For the sequence “AGCCTAATTAATCCGATATTAGTAAATGTTTACTGTAGCACGGAGTCACCTAGTGCAG”, the binding signal was 15000 fluorescence intensity (a.u.).

Take “AGAGACAGCGAATCAATTAGCCAATGCTAATAATTTATAACGGAGTCACCTAGTGCAG”: the binding signal was 8160 fluorescence intensity (a.u.).

“GATGAAACATATATTGACTGTAACATGTAGATTACATGATCGGAGTCACCTAGTGCAG”: the binding signal was 6110 fluorescence intensity (a.u.).

As to “ATTGATGAATGTTGACAAACCTGGTTTGATTTGGAGGGAACGGAGTCACCTAGTGCAG”, the binding signal is 23500 fluorescence intensity (a.u.).

For the sequence “ATTGATAACGGCAGACTAACTGATACGACAGAGATGGTCACGGAGTCACCTAGTGCAG”, the binding signal is 7620 fluorescence intensity (a.u.).

“TTGATTGTGAATTTATAATGTTTGGATATAATGATTACTTCGGAGTCACCTAGTGCAG”: the binding signal is 34500 fluorescence intensity (a.u.).

With “TTAGCTATCACAGACACAATCACACAACGATGGTAAAACACGGAGTCACCTAGTGCAG”, the binding signal is 6740 fluorescence intensity (a.u.).

Take “CTCTCGCTCGCCATGATTGATCGAGCTCCACCTGCCAATTCGGAGTCACCTAGTGCAG”: the binding signal is 12900 fluorescence intensity (a.u.).

Consider “TCCTCAATTAATTGCTGATCCTAATGCAGAGTTTCAGGTGCGGAGTCACCTAGTGCAG”, for which the binding signal was 35500 fluorescence intensity (a.u.).

For “GAAGATTGAGCTCTGCAGCAACAACCCAAACACACAAAGCCGGAGTCACCTAGTGCAG”, the binding signal is 3290 fluorescence intensity (a.u.).

Consider “TGCGTGATTAGCTGATAATACACGTGAATTATGTATGACGCGGAGTCACCTAGTGCAG”, for which the binding signal is 52800 fluorescence intensity (a.u.).

“TGTTAATTTGAAATTTGGAAGATGTAATTAACTGTTGCCACGGAGTCACCTAGTGCAG”: the binding signal is 46900 fluorescence intensity (a.u.).

Regarding “AGATTACATGATTGGAAATCTTTCACATATTTGTTTCAGGCGGAGTCACCTAGTGCAG”, the binding signal was 51800 fluorescence intensity (a.u.).

For the sequence “TTGCTAAATTGTTGTCTTGGTTGATATTTTAGATTTCTTGCGGAGTCACCTAGTGCAG”, the binding signal was 10000 fluorescence intensity (a.u.).

In the case of “CTAAGCTGTGATTTCTTTTCTTTATGTCACCACCTCCAAACGGAGTCACCTAGTGCAG”, the binding signal is 3460 fluorescence intensity (a.u.).

Turning to “ATGGAATCAGTAATTAACTAGAAATAAATTAATACTCCTACGGAGTCACCTAGTGCAG”, the binding signal was 9880 fluorescence intensity (a.u.).

For the sequence “TTTAATTGTATTAACACTCGTGAGAATGATACATGAGATCCGGAGTCACCTAGTGCAG”, the binding signal is 29000 fluorescence intensity (a.u.).

On to “TCGAAAGTAATTAGTACTAGATTGATTGTCAGTTCAGTCTCGGAGTCACCTAGTGCAG”, for which the binding signal was 53100 fluorescence intensity (a.u.).

In the case of “CAACGGTTAGATTAGATTGGTACTTCATGGTACATCGTGGCGGAGTCACCTAGTGCAG”, the binding signal was 43200 fluorescence intensity (a.u.).

Turning to “GCATGAAGACATCAATTAATTAATTGCATGGTTACATGCACGGAGTCACCTAGTGCAG”, the binding signal was 37200 fluorescence intensity (a.u.).

For “GTGATTGACTGATTGTGTGATTGTGTGAAGTGTATTGGTTCGGAGTCACCTAGTGCAG”, the binding signal is 65000 fluorescence intensity (a.u.).

For “TCCTGATTGTTCACAATTGTGCTAGTTCAAACAAGGCAAACGGAGTCACCTAGTGCAG”, the binding signal was 24800 fluorescence intensity (a.u.).

Turning to “TGTCAGATTGGATGGATTGTGCTACTGTACATGCATAGTGCGGAGTCACCTAGTGCAG”, the binding signal was 37000 fluorescence intensity (a.u.).

As for “TTCTTGATGGAAATTGAAATTGTGTGTGTGGGATGCAGGACGGAGTCACCTAGTGCAG”, the binding signal was 46400 fluorescence intensity (a.u.).

For “CGAAATTAATTAGCGAAATTAATTAACGCTTTACACAAGGCGGAGTCACCTAGTGCAG”, the binding signal is 64900 fluorescence intensity (a.u.).

Take “ACTCCTGACTTGATTGGCAGTGAGTTGCTCATCTGCCTAGCGGAGTCACCTAGTGCAG”: the binding signal is 40300 fluorescence intensity (a.u.).

With “CCAAATGATTAATTTGGAGGACTTATTTGGACGTTTTGAACGGAGTCACCTAGTGCAG”, the binding signal was 42300 fluorescence intensity (a.u.).

On to “GAGTAATATTCAACATTTTGATTAGAGGTTAACCGGTGTACGGAGTCACCTAGTGCAG”, for which the binding signal was 5370 fluorescence intensity (a.u.).

On to “GAGCATGATTACTTAAATATTAGCTAATTCTTTCTTTAAACGGAGTCACCTAGTGCAG”, for which the binding signal was 15500 fluorescence intensity (a.u.).

“AAGTCTAATTAATCCATCATTAGCAAATGTTTATTGTAGCCGGAGTCACCTAGTGCAG”: the binding signal was 26700 fluorescence intensity (a.u.).

Consider “GTCTAATTGTGATTTTATATTTTAATTAATTATATATTGTCGGAGTCACCTAGTGCAG”, for which the binding signal was 34800 fluorescence intensity (a.u.).

On to “AAGCTGAAATTTGTTAGAGTAATAGTTGACACCATTACCACGGAGTCACCTAGTGCAG”, for which the binding signal was 3160 fluorescence intensity (a.u.).

As for “GTTGATGTGATGGAAAATGACTGAAGATTGGATCTAAACTCGGAGTCACCTAGTGCAG”, the binding signal was 31100 fluorescence intensity (a.u.).

The values are drawn from paper PMC7819943, “Rice protein-binding microarrays: a tool to detect cis-acting elements near promoter regions in rice”.
